# From PubChem BioAssay AID602440 (Sanford-Burnham Center for Chemical Genomics, 2012)
# The campaign covered roughly 360,000 compounds. About 2,300 (0.64%) were called active. The sample holds actives, similar compounds and a random draw of the others, so the mix is not that of the screen. No stated cut-off is given here; in the data, active means inhibition mostly above about 40% (no sharp cut-off); inactive means mostly below about 27%.
# Target: Sentrin-specific protease 8 (Homo sapiens) (UniProt Q96LD8)
# Assay: blockers of SENP8 deneddylase activity – biochemical, fluorescence, Nedd8 protein substrate, uHTS, primary screen (AID 602440)
# Conditions: recombinant SENP8, Nedd8 substrate fluorescence; at 20 µM; stronger effect = higher value
# Sentrin-specific protease 8 (Homo sapiens), sequence (Q96LD8 whole entry, looked up): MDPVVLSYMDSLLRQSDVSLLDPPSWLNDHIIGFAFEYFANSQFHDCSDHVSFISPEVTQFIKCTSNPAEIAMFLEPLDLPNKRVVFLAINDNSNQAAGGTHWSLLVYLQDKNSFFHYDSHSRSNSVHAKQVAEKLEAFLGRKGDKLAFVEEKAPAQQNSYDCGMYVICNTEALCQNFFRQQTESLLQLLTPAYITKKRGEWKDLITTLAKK
row,Compound,inhibition
1,O=C(O)CCn1cc(C=C2C(=O)NC(=S)NC2=O)c(-c2cccc(Br)c2)n1,2.3% (inactive)
2,O=C1N=c2ccccc2=C/C1=C\c1c(O)[nH]c(=S)[nH]c1=O,-52.5% (inactive)
3,c1cc2c(cc1C1OCC3C(c4ccc5c(c4)OCO5)OCC13)OCO2 (stereo not given),62.3% (active)
4,CCOC(=O)CC(SP1(=S)OCC2(CCCCO2)C(C2CCCCO2)O1)C(=O)OCC (stereo not given),2.3% (inactive)
5,C[N+]12CN3CN(CN(C3)C1)C2,12.2% (inactive)
6,COC1C(O)C(C)OC(OC2CCC3(C=O)C(CCC4C3CCC3(C)C(C5=CC(=O)OC5)CCC43O)C2)C1O (stereo not given),66.8% (active)
7,COc1ccc2c(c1)[C@]13CCCCC1C(C2)N(C)CC3 (stereo not given in full),2% (inactive)
8,CCN(CC)CCOC(=O)c1cc2cc(COC)ccc2o1,15.2% (inactive)
9,COc1ccc(C(=O)C2CN(C)CC2C(=O)c2ccc(OC)cc2)cc1 (stereo not given),14.3% (inactive)
10,c1cc2c(cc1[C@H]1OC[C@H]3[C@@H]1CO[C@@H]3c1ccc3c(c1)OCO3)OCO2,12.2% (inactive)
11,O=C(O)C1CSC(c2cccnc2)N1 (stereo not given),6.7% (inactive)
12,CCOCCc1c(O)[nH]c(=S)[nH]c1=O,21.8% (inactive)
13,CNC(=O)N(C)c1nnc(C(C)(C)C)s1,17.7% (inactive)
14,C[C@]12CC[C@H](O)C[C@H]1CC[C@@H]1C2CC[C@]2(C)[C@@H](C3=CC(=O)OC3)[C@@H](O)C[C@]12O (stereo not given in full),15.3% (inactive)
15,COc1ccccc1N=Nc1c(O)[nH]c(=S)[nH]c1=O,49% (active)
16,C=Cn1ccnc1P(=S)(c1cc(N(CC)CC)ns1)c1nccn1C=C,1.5% (inactive)
17,CC(Cc1ccccc1)NCCC(c1ccccc1)c1ccccc1 (stereo not given),8.1% (inactive)
18,CC(Cc1ccccc1)NC=O (stereo not given),50.7% (active)
19,CC(=O)OC1C2(CC3N4C(=O)C5(CO)SSC4(CC31O)C(=O)N5C)OC(C)C(C)(C)C2=O (stereo not given),-4.6% (inactive)
20,O=C1NC(=O)N(c2ccccc2)C(=O)/C1=C/c1ccc([N+](=O)[O-])s1,64.6% (active)
21,C[C@]12CCCCC1=CC(=O)C1C2CC[C@@]2(C)C1C[C@@H](F)[C@@H]2O (stereo not given in full),-0.8% (inactive)
22,CCC(C)(O)C(=O)OC1C(=O)OC2CC3C(C)=CC(=O)C(O)C3(C)C3C4(O)OCC23C1C(C)C4O (stereo not given),15.7% (inactive)
23,O=C1/C(=C\c2ccc3c(c2)OCO3)N2CCC1CC2,13.7% (inactive)

row,Compound,inhibition
1,C=CC12CN(C)[C@@H]3C4CO[C@H](C[C@H]41)[C@]1(C(=O)Nc4ccccc41)[C@@H]32 (stereo not given in full),40.4% (active)
2,CCCCCCCCCCCCn1ccc(=N)cc1,26.2% (inactive)
3,CCOP(=O)(OCC)C(NC(=O)c1ccc(OC)cc1)C(Cl)(Cl)Cl (stereo not given),4.3% (inactive)
4,Cc1ccc(Cn2c(C)c3cnn(CC(=O)N4CCC5(CC4)OCCO5)c(=O)c3c2C)cc1,-29% (inactive)
5,CCOC(=O)CNC(=O)N1Cc2cc(N3CCCCC3)ccc2-n2nncc2C1,-24.7% (inactive)
6,CC(=O)Nc1ccc(C(=O)C(Cc2ccccc2)N(C)C)cc1 (stereo not given),-0.4% (inactive)
7,COc1ccc(C(=O)CC2C(=O)N(C)C(=O)N(C)C2=O)cc1,42.5% (active)
8,CCN(CC)c1ccc([N+](=O)[O-])c2cccnc12,36.3% (inactive)
9,CC1=C2C(=O)C3C(CC=C4CC(OC5OC(O)C(O)C(O)C5CO)CCC43C)C2CCC12OC1CC(C)CNC1C2C (stereo not given),41.4% (active)
10,CN(C)C(=O)Oc1ccc2c(c1)O/C(=C\c1ccccc1)C2=O,-9.7% (inactive)
11,COC(=O)C1=C(c2cc3ccccc3o2)C[C@@H]2CC[C@H]1N2C(=O)NC1CCCCC1,11.5% (inactive)
12,N[C@@H](Cc1c[nH]c2ccccc12)c1nnc(SCc2c(F)cccc2Cl)o1,18% (inactive)
13,O=c1[nH]c(=O)n(CCc2ccccc2)c(O)c1/C=N/N1CCOCC1,11.3% (inactive)
14,CN(c1ccccc1)c1ccc([N+](=O)[O-])c2nonc12,44.1% (active)
15,CNP1(NC)=Nc2nn(-c3ccccc3)c(N)c2C(c2ccccc2)=N1,21.7% (inactive)
16,O=c1c2ccccc2nc(/C=C/c2ccco2)n1-c1ccccc1O,-36.8% (inactive)
17,c1ccc(N2Cc3ccccc3-n3nncc3C2)nc1,14.6% (inactive)
18,COC(=O)C1=C(c2ccc(F)cc2OCc2ccccc2)C[C@@H]2CC[C@H]1N2C(=O)NCc1ccc(OC)c(OC)c1,14.1% (inactive)
19,CC(=CCOc1ccc2ccc(=O)oc2c1)C1=CC(=O)C(C)(C)O1,-260% (inactive)
20,CCOC(=O)[C@]12Cc3ccccc3[C@H]1N(C1CCCCC1)C(=O)c1cc(OC)ccc12,-7.7% (inactive)
21,CC(C(=O)Nc1ccc(Cl)cc1Cl)N1CC=C(c2ccccc2)CC1 (stereo not given),26.7% (inactive)
22,CC(C)CN1CCN(Cc2ccccc2C(F)(F)F)CC1CCO (stereo not given),-4% (inactive)
